Experimental data from PubChem BioAssay AID1159580 (chemical genetic matrix, 2015).
In all, about 5,500 compounds went through this assay and about 2,000 (36%) were called active. Not shown: some 18% with an inconclusive outcome. Rule as the data show it: active = normalized growth mostly below about 0.91 (no sharp cut-off); inconclusive = no clear call, values can overlap the other calls; inactive = mostly above about 0.92. Some of the results follow.

Assay: chemical genetic growth profiling, strain panel (AID 1159580);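 also: tested at 20 µM; growth read once vehicle control cultures reached saturation at 30 °C; 1 = growth at the plate median or of vehicle wells; lower values mean less growth of the strain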
Conditions: S. cerevisiae deletion strains, growth OD

Measured: normalized growth

CN(C)CCc1c[nH]c2ccc(Cn3cncn3)cc12
inactive: locus YHR030C, strain SLT2, stronger effect = lower value 0.92 | locus YHR079C, strain IRE1, stronger effect = lower value 0.928 | locus YJL095W, strain BCK1, stronger effect = lower value 0.961 | locus YJR066W, strain TOR1, stronger effect = lower value 0.914 | locus YLR113W, strain HOG1, stronger effect = lower value 0.918 | locus YNL183C, strain NPR1, stronger effect = lower value 0.926 | locus YOR231W, strain MKK1, stronger effect = lower value 0.928 | locus YPL256C, strain CLN2, stronger effect = lower value 0.936

CC(N)=NCCC[C@H](N)C(=O)O
inactive: locus YAL040C, strain CLN3, stronger effect = lower value 1 | locus YCL061C, strain MRC1 (second series), stronger effect = lower value 1.01 | locus YDR363W, strain ESC2, stronger effect = lower value 1.01 | locus YER002W, strain NOP16, stronger effect = lower value 0.997 | locus YMR263W, strain SAP30, stronger effect = lower value 1.02 | locus YMR307W, strain GAS1, stronger effect = lower value 1.01 | locus YNL175C, strain NOP13, stronger effect = lower value 1.01 | locus YNL197C, strain WHI3, stronger effect = lower value 0.999 | locus YNL224C, strain SQS1, stronger effect = lower value 1 | locus YOR083W, strain WHI5 (second series), stronger effect = lower value 1.02 | locus YPL241C, strain CIN2, stronger effect = lower value 1.01
